Assay results from ChEMBL document CHEMBL3988442, “University of Dundee, Small-Polar-MMV Screening Library” (2021).
Screen size: about 48,000 compounds; about 13,000 (27%) showed an effect of 50% or more. This is one part of the list.

Tested on: Wolbachia pipientis
Experiment: Anti-Wolbachia Cell-Based Screen
Format: functional
Set-up: scale not given: in the data most compounds retested in dose-response had high values
Settings: 5 µM

Row | Compound | Percent Effect
1 | Cn1ccnc1C1CCN(C(=O)COCC(F)(F)C(F)F)CC1 | -2.138%
2 | COCCCNC(=O)C1(NC(=O)c2ccc3[nH]ncc3c2)CCCC1 | -2%
3 | Cc1ccc(N2CCN(C(=O)COc3ncccn3)CC2)nn1 | -4.899%
4 | Cc1cccc(CN2CCN(C(=O)[C@@H]3CSCN3C)CC2)c1 | 0.2793%
5 | CNC(=O)C1Cn2ccnc2C2(CCN(C(=O)CC3CCCC3)CC2)O1.O=C(O)C(F)(F)F (configuration not stated) | -0.06928%
6 | CNC(=O)C1CN(C)CCN(C(=O)CCn2nnc3ccccc32)C1 (configuration not stated) | 120.6%
7 | COc1cc(C2(C(=O)N3CCN(CC(C)O)CC3)CC2)ccc1C (configuration not stated) | 6.894%
8 | Cc1c(CN2C[C@H](O)[C@@H](N3CCOCC3)C2)[nH]c2ccc(F)cc12 | 90.42%
9 | Cc1cc(S(=O)(=O)NCC(C)(O)CN(C)C)c(F)cc1F (configuration not stated) | 86.13%
10 | COc1ccccc1CC(NC(=O)N1CCOCC1)C(C)C (configuration not stated) | -8.474%
11 | CN1CCCN(c2nc(C3CCCC3)nc3c2cnn3C)CC1 | 2.389%
12 | c1ccc2c(Cc3nnc([C@H]4CCNC4)o3)c[nH]c2c1 | -7.413%
13 | O=C(NC1CCCCC1)N1CCC(n2cc(-c3ccccn3)nn2)CC1 | -3.255%
14 | COC1CCN(C(=O)c2c(Cl)c3ccccc3n2C)CC1 | -0.1607%
15 | COCCOc1ncccc1C(=O)N(C)c1ccc(OC)nc1 | -5.142%
16 | CN(C)CCn1ccnc1C1CCN(C(=O)CCC(F)(F)F)CC1 | -12.98%
17 | COc1ccc2c(C(=O)N(C)C)cc(-c3cnc(N)nc3)nc2c1 | -11.66%
18 | CN(CC1(O)CCCN(CCC2CCCCC2)C1=O)C1CCOCC1 (configuration not stated) | -1.971%
19 | Cc1nc(C)n(C2CCCN(C(=O)COCc3ccccc3)C2)n1 (configuration not stated) | -1.544%
20 | CC(C#N)CN(C)C(=O)c1cn(-c2ccc(Br)cc2)cn1 (configuration not stated) | 17.58%
21 | CCn1cnnc1Cc1nc2c([nH]1)CC(c1ccc(Cl)cc1)CNC2=O (configuration not stated) | 5.995%
22 | COc1ccc(CNC2CCC(O)CC2)cc1OCCCC#N (configuration not stated) | 107.9%
23 | COCc1ccc(OC)c(CNC2CCCNC2=O)c1 (configuration not stated) | 133.5%
24 | COC(=O)c1ccc(N2CCN(Cc3csc(C)n3)CC2)nn1 | -1.977%
25 | COC(=O)N1CCc2ccccc2C1C(=O)NCc1ccncc1 (configuration not stated) | 5.289%
26 | CCN(CC)S(=O)(=O)N1CC[C@H](c2ccccc2)[C@@H]2[C@H]1CCCCN2C | 135.6%

Row | Compound | Percent Effect
27 | O=C(O)C1(Cc2ccc(F)cc2F)CCCN(Cc2ccncc2)C1 (configuration not stated) | 1.95%
28 | c1coc(-c2noc(CN3CCc4c(ncn4C4CC4)C3)n2)c1 | -13.05%
29 | CSc1ncccc1C(=O)N1CCC2(CC1)OCCCC2O (configuration not stated) | -4.189%
30 | Cn1cc(C(=O)N2C[C@@H]3COC[C@]3(COCc3cccnc3)C2)cn1 | 5.656%
31 | CC(C)c1nc(CN2CCC(CO)CC2)cs1 | -12.85%
32 | CCCNC(=O)c1nc2c(o1)CN(C(C)=O)C2 | 21.64%
33 | O=C(c1cccs1)N1CCc2c(nc(N3CCCCC3)[nH]c2=O)C1 | 121.5%
34 | Cc1cc(CN2CCC(O)(Cn3ccc4ncccc43)CC2)c(C)s1 | 75.84%
35 | CC(c1nc(C2CC2)no1)N1CCN(Cc2cccc(F)c2F)CC1 (configuration not stated) | 13.59%
36 | CCOc1ccccc1-c1cc(N)[nH]n1.Cl | 107%
37 | CC1CCN(CCCNC(=O)Nc2cc3c(cc2Br)OCCO3)CC1 | -0.7212%
38 | CNC(=O)[C@H]1C[C@@H]2CN(C(=O)c3occc3C)C[C@@H]2N1S(C)(=O)=O | 100.3%
39 | Cc1cc(C)c(CNC(=O)NCC(O)c2cccc(F)c2)c(=O)[nH]1 (configuration not stated) | 0.6677%
40 | O=C(c1ccccc1OCC1CC1)N1CCCC(n2ccnc2)C1 (configuration not stated) | 8.934%
41 | CC(C1CC1)N(CC(=O)NC(=O)NC1CC1)C1CC1 (configuration not stated) | -6.692%
42 | CCC(NC(=O)c1c(C(=O)O)cnn1C)c1ccc(C)cc1C (configuration not stated) | 109.1%
43 | COCCN1CCCN(C(=O)c2scnc2C)CC1 | 111.8%
44 | OC1CCN(c2ccc(CNc3nc4ccccc4s3)cc2F)CC1 | -3.16%
45 | O=C1N(Cc2ccc(F)cc2)CCCC12CCN(C1CCSCC1)C2 (configuration not stated) | -0.8017%
46 | Cc1ccc2[nH]c3c(c2c1)CN(C(=O)CN(C)CC1OCCO1)CC3 | 95.71%
47 | Cc1nc2cc(C(=O)N3CCCC(n4ccnc4)C3)ccc2n1C (configuration not stated) | 116.9%
48 | Cc1ncsc1CN1C[C@@H]2COC[C@]2(C(=O)NCc2ccccn2)C1.O=C(O)C(F)(F)F.O=C(O)C(F)(F)F | -14.61%
49 | Cn1ccnc1NC[C@@H]1CCC[C@@H]2CN(Cc3nccs3)C[C@@H]21.O=C(O)C(F)(F)F | -0.855%
50 | Cc1cc(CN(C)C(=O)NC2CCN(Cc3ccccc3)C2)no1 (configuration not stated) | -11.75%
51 | COCCN(Cc1ccc(C)o1)C(=O)Nc1nnc2ccccn12 | -21.85%
52 | NC(=O)COc1ccc(CN2CC[C@@]3(O)CCCC[C@H]3C2)cc1Cl | 11.68%

Row | Compound | Percent Effect
53 | CC(C)[C@H](NC(=O)NC1CCS(=O)(=O)C1)C(=O)NCc1cccnc1 (some centres not stated) | 1.711%
54 | Cc1c(C(=O)NC2CCCC2)nnn1-c1ccccc1 | -16.4%
55 | CCn1ccnc1CNC1CC(=O)N(CCc2cccc(Cl)c2)C1 (configuration not stated) | 120.9%
56 | O=C1CC2(CCN(CCCF)CC2)CN1Cc1cc(F)cc(F)c1 | 93.67%
57 | CC(=O)Nc1nc2c(s1)C1(CCN(C)CC1)Nc1ccccc1S2 | 104.1%
58 | COc1cccc(OCc2cc(C(=O)NC[C@H]3CCCN3)n[nH]2)c1 | -9.254%
59 | O=C(c1ncccc1O)N1CCc2c(nc(-c3ccncc3)[nH]c2=O)C1 | -0.3257%
60 | CN(C)c1cc(C(=O)NCC2(c3ccc(F)cc3)CC2)ccn1 | -8.141%
61 | CC(C)c1nc(C(=O)N2CCOCC2CC(=O)c2ccco2)cs1 (configuration not stated) | 84.12%
62 | O=C(Cc1ccc2c(c1)OCCO2)N1CCCC(n2ccnc2)C1 (configuration not stated) | 5.657%
63 | O=C(CC1CC1)N1CCC2(COCc3cnc(-c4cccnc4)nc32)C1 (configuration not stated) | 110.1%
64 | CN(Cc1csc(-c2cccs2)n1)CC(O)CO (configuration not stated) | 2.949%
65 | CC(C)N(C)C(=O)C1=NOC2(CCN(C(=O)c3ccc(Cl)cc3)C2)C1 (configuration not stated) | -15.34%
66 | CC(C)Oc1ccccc1C(=O)NC1CC(=O)N(CC(F)(F)F)C1 (configuration not stated) | -7.447%
67 | O=C(O)C(F)(F)F.O=S(=O)(C1CC1)N1CCO[C@H]2[C@@H](Oc3ncccc3F)CC[C@@H]21 | 120.5%
68 | CCn1c(CN(C)C)nnc1C1CCN(Cc2ccc(C)s2)CC1 | -25.38%
69 | O=C(NC[C@]12COC[C@H]1CN(CC1CCOCC1)C2)c1ccco1.O=C(O)C(F)(F)F | 6.419%
70 | O=C(NCC1CCCO1)c1csc(Cc2ccccc2)n1 (configuration not stated) | -0.1841%
71 | Cc1nnc(N2CCCC(C(=O)c3cccc(Cl)c3)C2)o1 (configuration not stated) | -20.06%
72 | Cn1cc(Cl)c(C(=O)N2CCCN(C3Cc4ccccc4C3)CC2)n1 | 3%
73 | Cc1ncsc1CCN(C)C(=O)c1ccc(CN2CCCCC2)cc1 | -41.8%
74 | CNC(=O)[C@@H]1C[C@@H](NC(=O)c2ccc(OC)o2)CN1Cc1sccc1C | 3.708%
75 | CC(C)Cc1noc(CN2CCOC(Cn3cncn3)C2)n1 (configuration not stated) | -1.295%
76 | O=C(CC1CC1)NC[C@]12COC[C@H]1CN(c1ncc(F)cn1)C2.O=C(O)C(F)(F)F | -10.91%
77 | Cc1cc(NCCSc2nccn2C)n2ncnc2n1 | 81.57%
78 | Cc1nccn1CCN(C)c1nc(-c2ccc(Cl)cc2)nc2c1CNC2 | -50.51%

Row | Compound | Percent Effect
79 | Cc1cc(C)nc(N(C)CCn2ccnc2C)n1 | 70.85%
80 | CC(C)(C)c1cc(CN2CCOC(CN)C2)n[nH]1 (configuration not stated) | -6.517%
81 | CCN(CC(=O)NC(C)C)C(=O)C(C)(C)c1ccc2c(c1)OCCO2 | -2.563%
82 | I.c1ccc(OCCNC2=NCCCN2)cc1 | 111%
83 | CCc1c(C)nn(CCNC(=O)c2cnn[nH]2)c1C | -18.26%
84 | CN(Cc1ccc(Cl)s1)C(=O)Nc1ccc(N(C)C)nc1 | 10.16%
85 | O=C(NCC1CCN(CCc2ccccc2)C1)c1cc(Cl)c[nH]1 (configuration not stated) | 98.65%
86 | Cc1ccc(-c2cc(N)c(=O)n(CC(=O)NCC3CC3)n2)s1 | -0.7868%
87 | Cc1ccccc1CN1CCN(CC(=O)Nc2cccnc2)CC1 | 7.585%
88 | Cn1cc(CN2CC[C@H]3OCC[C@@H](C(=O)N4CCCCO4)[C@@H]3C2)cn1 | 16.39%
89 | CN(C)Cc1nn(C)c2c1CN(C(=O)c1ccc[nH]1)C2.O=C(O)C(F)(F)F | -9.086%
90 | Cc1ccc(CNCc2ccc(N3CCC(CO)CC3)nc2)c(C)c1.Cl | 6.349%
91 | O=C(NCCn1cccc1)c1c(O)cc(F)cc1F | 114.7%
92 | COc1c(F)cc(CN2CCC3(CC2)CN(C)C(=O)O3)cc1Cl | -3.055%
93 | CC(C)(C)CC(=O)N1[C@@H](c2ccco2)[C@@H](CO)C[C@]12CCCCNC2=O | 102.1%
94 | CN(C(=O)c1ccc(C#N)cc1)C1CCN(c2ccccn2)CC1 | 4.986%
95 | CC(=O)N(Cc1noc(C2CC2)n1)C1CCN(CC(=O)NC2CC2)C1 (configuration not stated) | 124.3%
96 | CC(NC(=O)c1ccnn1C)c1ccc(OCC2CC2)c(F)c1 (configuration not stated) | 28.88%
97 | CC(C)(C)OC(=O)Cn1cccc(S(=O)(=O)N2CCCCCC2)c1=O | -1.938%
98 | CN1CCC(NN2CCN(C)CC2)CC1 | 4.594%
99 | Clc1ccc(-c2c[nH]c([C@@H]3COCCN3)n2)cc1 | -8.999%
100 | CCOc1cccnc1C(=O)N1CCCN(c2nc(C)cs2)CC1 | 4.223%
101 | Cc1nncn1CCNC(=O)C1SCCc2sccc21 (configuration not stated) | 0.3971%
102 | O=C(C1CCCC1)N1CCC(Nc2ccncn2)CC1 | 23.24%
